Sampled rows, rich in hits. Any-hit rate of the full collection: about 3.4%.
esBAF inh: inhibitors of esBAF chromatin remodeling in mouse ES cells; AID 602393; actives 2% (n = 350,000); Bmi1-luciferase knock-in reporter, 24 h; 100% = twice the neutral-well signal; reporter increase, % at 12.5 µM; in the data active means activation above about 40%; inconclusive means no clear call, values can overlap the other calls;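 further: 0% = median of the plate's neutral control wells and 100% = double that signal; a rise in the Bmi1 reporter signal indicates esBAF inhibition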
Wnt act: activators of Wnt/beta-catenin signaling; Wnt/beta-catenin reporter cell assay, activator, plate reader; activation, % at 9.35 µM; actives 1.2% (n = 300,000); in the data active means activation above about 30%, passing the limit was not always enough; inconclusive means no clear call, values can overlap the other calls;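 further: 0% = neutral control wells and 100% = positive control wells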
HIV Env fusion: inhibitors of HIV Env-mediated cell fusion | HeLa-JRFL Env/CEM21 cell fusion, luciferase | inhibition, % at 12.3 µM | actives 1.1% (n = 360,000) | AID 651610;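 active means mean replicate inhibition score of at least 50 and every replicate individually at or above 50; inconclusive means only one of the two criteria met; inactive means mean below 50 and not all replicates reaching 50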;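 further: 0% = plate neutral controls and 100% = maraviroc near 300 nM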
MITF act: MITF TRPM1 promoter activation in melanoma cells | AID 588334 | activation, % at 12.5 µM | SK-MEL-5 TRPM1-promoter luciferase, 24 h; % of positive control, neutral wells = 0 | actives 0.75% (n = 300,000);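 active means mean activation of at least 80% with every replicate also reaching 80%; inconclusive means mean reaches 80% but some replicate falls short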;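 further: 0% = neutral control wells and 100% = parthenolide positive control wells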
miR122 inh: blocks miR-122 activity in Huh7 sensor cells; actives 0.3% (n = 340,000); Huh7 miR-122 Renilla luciferase sensor, 48 h; neutral wells = 0, positive control = 100; AID 602342; activation (reporter increase), % at 12.5 µM;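 active means mean replicate activation score at least 90 and every replicate individually at or above 90; inconclusive means only one of the two criteria met; inactive means neither criterion met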;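 further: higher luciferase means less miR-122 activity so hits act as miR-122 inhibitors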
The depositor's hits bear a star; ? = inconclusive; / = not tested or not shown; [ ] = remark or other dose.

SMILES | esBAF inh | Wnt act | HIV Env fusion | MITF act | miR122 inh
Fc1ccc(N2C(=S)SC(=Nc3ccccc3)C2=Nc2ccccc2)cc1 | / | 58* | -45 | 68 | /
CCCN1C(=O)/C(=C/c2ccc(N3CCCC3)c(C)c2)NC1=S | 4 | 7 | -44 | 18 | -6
O=C(Nc1ccc(F)cc1)N[C@H]1CC[C@@H](CC(=O)N2CCOCC2)O[C@H]1CO | 0 | / | -7[16.7 µM] | / | -1[16.7 µM]
O=C(NC(=S)Nc1ccc2nc[nH]c2c1)c1ccccc1 | 55* | 17 | -38 | 102* | -5
Oc1ccc(C(=S)N2CCCC2)cc1 | -5 | 0 | -17 | / | -2
C[C@@H]1CN([C@@H](C)CO)C(=O)c2cc(NC(=O)CCC(F)(F)F)ccc2O[C@@H](C)CCCCO[C@H]1CN(C)Cc1ccccc1 | 1 | / | -28[16.7 µM] | / | 12[16.7 µM]
O=c1oc(-c2ccc(O)c(O)c2)cc2cccc(O)c12 | 64* | 3 | / | 35 | -3
CN(C)/C=C/C(=O)c1ccc(Oc2ccccc2)cc1 | 51* | -3 | -25 | 58 | 7
CC(=O)Nc1ccc(N/C=C/C(=O)c2ccc(Br)cc2)cc1 | 34 | / | / | 47 | -2
N/C(=N\OC(=O)CC1CCCCC1)c1ccncc1 | / | 1 | -23 | 9 | /
Cc1noc(C)c1NC(=O)N[C@H]1CC[C@@H](CC(=O)N2CCCCC2)O[C@@H]1CO | -3 | / | -4[16.7 µM] | / | /
CO[C@H]1CN(C)C(=O)c2ccc(NC(=O)C3CCOCC3)cc2OC[C@H](C)N(CC2CC2)C[C@H]1C | 0 | / | / | / | /
CC1=C(C(=O)N(C)C)CC(CC(=O)NC2CCCC2)C(=O)N1CCC1=CCCCC1 (stereo unspecified) | 49* | 8 | -78 | / | -3
O=C(Cc1ccccc1)c1ccc2c(c1)OCCO2 | 31 | 7 | -17 | 75 | -1
O=C([C@H]1[C@H](CO)[C@H]2Cn3c(ccc(C4=CCCCC4)c3=O)[C@H]2N1Cc1nccs1)N1CCOCC1 | 1 | / | / | / | 1[16.7 µM]
O=C(NCC1CCCO1)c1ccc(-c2ccccc2Cl)o1 (stereo unspecified) | / | -4 | -52 | 130* | -2
O=C(O)C[C@@H]1CC[C@@H](NC(=O)c2ccncc2)[C@H](CO)O1 | 0 | / | 63*[16.7 µM] | / | -4[16.7 µM]
COc1cccc(CNc2nc3cc(-c4ccccc4)sc3c(=O)n2C)c1OC | 8 | -3 | 66* | / | -6
COc1cc(/C=C/C(=O)OCC(=O)NC(=O)NC(C)C)ccc1O | -7 | 5 | 57* | -2 | -2
CCCNC(=O)C[C@H]1CC[C@@H]2[C@@H](COc3ccc(NC(=O)Cc4ccccc4)cc3C(=O)N2C)O1 | 7 | / | -4[16.7 µM] | / | 0[16.7 µM]
COc1ccc(OCc2cc(C(=O)N3CCCCCCC3)no2)c(Cl)c1 | / | 14 | -8 | 28 | 0
Cc1ccc(/C(N)=N/OC(=O)Cc2cccs2)cc1 | 55* | / | -139 | 111* | -4
C[C@@H](NC(=O)C[C@H]1CC[C@@H](NC(=O)c2cccnc2)[C@@H](CO)O1)c1ccccc1 | -7 | / | 3[16.7 µM] | / | -3[16.7 µM]
Cn1c(C(=O)N2CCN(c3nc4ccccc4s3)CC2)cc2sccc21 | 11 | / | 71* | -1 | 2
FC(F)(F)c1cccc(-c2cc3nc(NC4CCCCC4)ccn3n2)c1 | 43* | -2 | 13 | / | -4
SMILES | esBAF inh | Wnt act | HIV Env fusion | MITF act | miR122 inh
O=C(/C=C/c1ccc(Br)o1)Nc1nccs1 | / | 43* | -46 | 52 | /
Cc1ccc2cc(NC(=O)c3ccccc3C)ccc2n1 | ? | 0 | -28 | 100* | 4
C[C@H](CO)N1C[C@H](C)[C@@H](CN(C)Cc2ccccc2)Oc2cc(-c3ccccc3)ccc2S1(=O)=O | -2 | / | 46[16.7 µM] | / | 39[16.7 µM]
Cc1ccsc1C(=O)Nc1nnc(-c2ccco2)o1 | 43* | / | 9 | / | 8
O=C(CCC(=O)OCC(=O)c1cccc([N+](=O)[O-])c1)Nc1cccc(Cl)c1Cl | / | 40* | 3 | -7 | -5
COc1cccc(-c2csc(NC(=O)C3CC3)n2)c1 | 61* | ? | -44 | 120* | -3
CC(C)(C)n1cnc2cc(NC(=O)c3ccc(Cl)cc3)ccc21 | 7 | 43* | -142 | / | 5
Cc1ccc(Cn2nc(-c3ccccc3)nc2-c2ccccc2)cc1 | 36 | 55* | -117 | 63 | -2
COc1cccc(CNC(=O)C[C@H]2C=C[C@@H](NS(=O)(=O)c3ccccc3OC)[C@H](CO)O2)c1 | 0 | / | 2[16.7 µM] | / | /
COc1ncccc1-c1nnn(-c2ccccc2)n1 | 5 | 53* | -153 | / | /
Cc1noc(C)c1S(=O)(=O)Nc1ccc2c(c1)C(=O)N([C@@H](C)CO)C[C@@H](C)[C@H](CN(C)S(C)(=O)=O)OCCCC[C@@H](C)O2 | -3 | / | 14[16.7 µM] | / | 10[16.7 µM]
COc1ccc(NC(=O)c2cc3sccc3n2Cc2ccc(F)cc2)cc1OC | 65* | 17 | -307 | 55 | /
N#Cc1c(NC(=O)c2ccco2)sc2c1CCC2 | 54* | 2 | -107 | 91* | 3
O=C(N[C@@H]1CC[C@H](CCNC(=O)C2CCOCC2)O[C@H]1CO)c1ccccn1 | 1 | / | 7[16.7 µM] | / | /
CSc1nc(-c2ccco2)nn1S(=O)(=O)c1ccc(C)cc1 | 6 | 0 | 4 | -8 | 3
O=C(CSc1ccc(Cl)cc1)N1CCOCC1 | 10 | 5 | 7 | 22 | -6
CO[C@H]1CN(C)C(=O)c2cccc(C#N)c2OCC[C@@H]2CC[C@@H](OC)[C@H](CN(C)C(=O)[C@@H]1C)O2 | 3 | / | 5[16.7 µM] | / | /
C[C@@H]1CCCCO[C@H](CN(C)C(=O)C2CCCCC2)[C@H](C)CN([C@@H](C)CO)C(=O)c2cc(NS(=O)(=O)c3ccc(F)cc3)ccc2O1 | 5 | / | -2[16.7 µM] | / | -7[16.7 µM]
CC(C)NC(=O)Nc1ccc2c(c1)CC(=O)N([C@H](C)CO)C[C@H](C)[C@H](CN(C)C(=O)Nc1ccccc1)O2 | -4 | / | 2[16.7 µM] | / | -1[16.7 µM]
COc1ccc(-c2n(CC(=O)OC3CC(C)CCC3C(C)C)c3ccccc3[n+]2C)cc1 (stereo unspecified) | / | -3 | -14 | -91 | /
O=C(c1cccc(F)c1)N1CC[C@@H]2[C@H](CO)Nc3ccc(-c4cccc(F)c4)cc3[C@@H]21 | 3 | / | / | / | -2[16.7 µM]
Cc1ccc(/C=N/N=C/c2ccc(C)cc2)cc1 | 57* | 4 | -3 | -1 | 0
CN1C(=O)c2cc(NC(=O)c3ccc(F)c(F)c3)ccc2OC[C@@H]2O[C@H](CC(=O)N[C@H]3CCN(Cc4ccccc4)C3)CC[C@@H]21 | 7 | / | 16[16.7 µM] | / | /
O=C(c1ccc(F)cc1)N1C[C@H]2[C@@H](c3ccccc31)[C@@H](CO)N2C(=O)c1ccc(F)cc1 | -7 | / | / | / | 364*[16.7 µM]
CC(C)C(=O)Nc1ccc(-c2csc(-c3ccccc3)n2)cc1 | 71* | / | / | 139* | -7
Cc1ccc(NC(=O)COC(=O)CNC(=O)c2cccs2)cc1S(=O)(=O)N1CCOCC1 | 4 | -2 | 4 | 4 | 1
CCCc1nc2ccc(C)cn2c1Cc1cccc(Cl)c1 | 45* | 2 | / | / | 4
CCOCc1nnc(NC(C)=O)s1 | -3 | / | -25 | -4 | 1
COc1cc(-c2cc3nc(NCCN(C)C)ccn3n2)cc(OC)c1OC | -11 | 1 | -82 | / | /
